In general, inhibition refers to the change of the read-out against control, counted positive when it falls. For orientation: AC50 means the concentration giving half of the maximal activity seen.

The results in this text go back to PubChem BioAssay.

Where “and” joins values, the source holds several entries; their conditions need not be identical. Equal entries are not always repeated. Results filed as inconclusive are left out. Calls of active or inactive are those of the source. Unless noted, no stated cut-off is given here; in the data, active means inhibition above about 80%; inactive means the rest.

Assay [1] in a line: viability loss in pontine glioma line – cell-based, SU-DIPG-XIII, MIPE4.0, CellTiter-Glo, qHTS, dose response (AID 1347061; cut-off not given, nearly all actives have AC50 up to about 37 µM;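 further: cells exposed to compound for 48 hours before readout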). The conditions noted are these: CellTiter-Glo ATP luminescence. (Cellular ATP, detected with luciferase, serves as a proxy for viable cell number.)
The nature of assay [2]: viability loss in pontine glioma line – cell-based, SU-DIPG-IV, MIPE4.0, CellTiter-Glo, qHTS, dose response (AID 1347063; cut-off not given, nearly all actives have AC50 up to about 30 µM;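 further: compound exposure lasted 48 hours before the viability readout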). The conditions noted are these: CellTiter-Glo ATP luminescence.
The nature of assay [3]: growth inhibition of DIPG cells – cell-based, MIPE4.0 library, CellTiter-Glo luminescence, qHTS (AID 1347066; cut-off not given, nearly all actives have AC50 up to about 30 µM;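 further: cells exposed to compound for 48 hours before readout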). The conditions noted are these: SU-DIPG-VI viability, CellTiter-Glo ATP luminescence.
A short description of assay [4]: viability loss with induced miR-34 in A549 – imaging, A549 dox-inducible miR-34, nuclei and caspase counts, primary screen (AID 1347080;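 active means compounds whose cell count with miR-34 switched on is under 0.7 times the count with it off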). The conditions noted are these: A549 miR-34 inducible, Hoechst nuclei count, 48 h.
Assay [5] is described as follows: compounds altering HSF1 focus formation in cells – imaging, Selleck Cancer Library (AID 1347162; in the data active means plate-normalised HSF1 focus index below about 0.46). The conditions noted are these: human cells, HSF1 nuclear foci imaging, at 10 µM; SSMD: measured here: HSF1 foci SSMD mean; cell count: measured here: cell number; plate-normalised HSF1 focus index: stronger effect = lower value.
The nature of assay [6]: MELAS cybrid and Rieske KO viability enhancers – cell-based, MELAS cybrids, Rieske KO mouse fibroblasts, CellTiter-Glo, primary screen (AID 1508586;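 active means mean z-score across replicates of 1.96 or higher in either the MELAS or the Rieske mutant cell line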;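 further: z relative to plate mean and SD of compound and empty wells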). The conditions noted are these: low glucose.
Assay [7] is described as follows: growth inhibition, single agent or in combination, cell-based, chromothripsis tumors, cisplatin or BGB combos (AID 1671449).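 Further: cells exposed for 96 hours; 0% = vehicle DMSO and 100% = killing by high DMSO.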 The note with it: LFS_MB_P medulloblastoma cells.
The nature of assay [8]: growth inhibition, single agent and combos, cell-based, chromothripsis tumors, cisplatin or BGB combos (AID 1671450).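 Further: cells exposed to compound for four days; 0% = vehicle DMSO and 100% = cell killing by high DMSO.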 The note with it: HDN33 neuroblastoma cells, stronger effect = higher value.
Assay [9] is described as follows: growth inhibition, single agents and combos, ICB984, cell-based, cisplatin or BGB combos, synergistic combos for chromothripsis tumors (AID 1671451; call rule not given here;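 further: cells exposed for 96 hours before readout; 0% = vehicle DMSO and 100% = killing by high DMSO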). The note with it: ICB984 medulloblastoma cells, drug combinations, stronger effect = higher value.
A short description of assay [10]: growth inhibition, single agents and combos, HTB85, cell-based, BGB or cisplatin IC20 combos, synergistic combos for chromothripsis tumors (AID 1671453).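 Further: cells exposed for 96 hours before readout; 0% = vehicle DMSO and 100% = high DMSO killing control.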 The note with it: HTB85 osteosarcoma cells, drug combinations, stronger effect = higher value.
Assay [11] in a line: growth inhibition, MDA-MB-436, cell-based, BGB or cisplatin combos, synergistic combos for chromothripsis tumors (AID 1671458; call rule not given here;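 further: cells exposed for 96 hours; 0% = vehicle DMSO and 100% = killing by high DMSO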). The note with it: MDA-MB-436 breast carcinoma growth inhibition, drug combinations, stronger effect = higher value.
Assay [12] can be described thus: BT084 cell growth, single and combined drugs, ICGC_MB145, cisplatin and BGB IC40 combos (AID 1671461).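 Further: cells exposed to drugs for 96 hours; 0% = vehicle DMSO and 100% = high DMSO full killing control.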 The conditions noted are these: BT084 medulloblastoma cells, drug combinations, stronger effect = higher value.
Assay [13] is described as follows: RCMB18 cell growth, single agent and combined, cisplatin and BGB IC40 combos (AID 1671462).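 Further: cells exposed to compound for four days.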 The conditions noted are these: RCMB18 medulloblastoma cells, stronger effect = higher value.
Assay [14] can be described thus: CRL1545 cell growth, single agent and combined, cisplatin and BGB IC20 combos (AID 1671464).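 Further: cells exposed to compound for 96 hours before readout; 0% = vehicle DMSO and 100% = high DMSO killing control.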 The conditions noted are these: CRL1545 osteosarcoma cells, stronger effect = higher value.
Assay [15] can be described thus: viability loss in pontine glioma line – cell-based, SU-DIPG-XXV, MIPE5.0, CellTiter-Glo, qHTS, dose response (AID 1347065; cut-off not given, nearly all actives have AC50 up to about 26 µM;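 further: cells exposed to compound for 48 hours before ATP readout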). The note with it: CellTiter-Glo ATP luminescence.
The nature of assay [16]: JHH-DIPG-1 glioma cell viability, MIPE5.0 library, CellTiter-Glo luminescence, qHTS (AID 1347067; cut-off not given, nearly all actives have AC50 up to about 26 µM;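 further: cells exposed to compound for 48 hours before readout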). The conditions noted are these: JHH-DIPG-1 glioma viability, CellTiter-Glo ATP luminescence.
Where [17] appears, read: measured here: with BGB IC20 combination, at 0.5 µM.
The mark [18] stands for this setting: measured here: with cisplatin IC20 combination, at 0.5 µM.

For `CNCc1ccc(-c2[nH]c3cc(F)cc4c3c2CCNC4=O)cc1`, the compound was classed as inactive in assay [1], in assay [2] and in assay [3]. Moreover, the fold change in assay [4] (stronger effect = lower value, cell number ratio, induced over uninduced) is 0.956 (inactive); in assay [4] (measured here: relative caspase fold change +Dox/-Dox), 1.62. The cell count in [4] (measured here: total cells with miR-34 induction, stronger effect = lower value) amounted to 6530; in [4] (measured here: total cells without miR-34 induction), 6840; in assay [5], 7610. Further, in assay [5], the SSMD amounted to 2.12. Further, the plate-normalised HSF1 focus index in [5] is 1.13 (inactive). Moreover, the z-score in assay [6] (MELAS cybrid survival, CellTiter-Glo 48 h, stronger effect = higher value) was -0.49 (inactive); in assay [6] (Rieske KO mouse fibroblast survival, CellTiter-Glo 72 h) it was -0.266. In addition, the inhibition in assay [7] (at 0.5 µM, stronger effect = higher value) was 11.2% (inactive) and -4.36% (inactive); in assay [7] (measured here: combination with BGB IC20, at 0.005 µM) it was -33.6% and -11.5%; in assay [7] (measured here: combination with BGB IC40, at 0.005 µM) it was -21.8% and 22.8%; in assay [7] (measured here: combination with BGB IC40, at 0.05 µM), -33.3% and -12.4%; in [7] (measured here: combination with cisplatin, at 0.5 µM, stronger effect = higher value), -17.5% and -5.55%; in assay [7] (measured here: combination with cisplatin, at 5 µM, stronger effect = higher value), -45.3% and -35.9%. Besides, the inhibition in assay [8] (BGB combo, at 5 µM) was -25.2% and 11.9%; in assay [8] (at 0.5 µM) it was -14.8% (inactive) and 14.3% (inactive); in assay [8] (cisplatin combo, at 5 µM), -4.69% and 14.3%; in assay [8] (setting [17]), -21.7% and 13.3%; in assay [8] (setting [18]), -14.7% and 11.6%; in assay [8] (single agent, at 5 µM), 9.94% and 30.8%. Also, the inhibition in [9] (BGB IC20 combo, at 0.005 µM) is -15.3% and 7.74%; in assay [9] (BGB IC40 combo, at 0.005 µM), -14.9% and -10.3%; in [9] (BGB IC40 combo, at 0.05 µM), -15.6% and -2.1%; in assay [9] (at 0.5 µM) it was -18% (inactive) and -11.9% (inactive); in assay [9] (cisplatin combo, at 0.05 µM), -19.7% and -5.77%; in [9] (cisplatin combo, at 0.5 µM) it was -11.2% and -6.08%. Further, the inhibition was -48.3% and -31.5% in assay [9] (cisplatin combo, at 5 µM); 4.24% and 12.5% in assay [9] (measured here: 5 uM single agent, at 5 µM); -0.57% (inactive) and 3.23% (inactive) in assay [10] (at 0.5 µM); -24.5% and -14.6% in assay [10] (measured here: with BGB IC20, at 0.5 µM); -20.2% and -0.361% in assay [10] (measured here: with BGB IC20, at 5 µM); 6.68% and 16.2% in assay [10] (measured here: with cisplatin IC20, at 0.5 µM). The inhibition was -9.57% and 9.16% in [10] (measured here: with cisplatin IC20, at 5 µM); -2.29% and 13.1% in assay [10] (single agent, at 5 µM); 2.86% (inactive) and 14.9% (inactive) in [11] (at 0.5 µM); -19.1% and 0.063% in [11] (measured here: BGB combination, at 0.5 µM); -12.9% and -16% in assay [11] (measured here: BGB combination, at 5 µM); 9.87% and 19.6% in assay [11] (measured here: cisplatin combination, at 0.5 µM). Further, the inhibition in [11] (measured here: cisplatin combination, at 5 µM) is 31.2% and 24.2%; in assay [12] (at 0.5 µM), -22% (inactive) and 7.71% (inactive); in assay [12] (cisplatin combination, at 0.5 µM) it was -60.7% and -23.3%; in assay [12] (cisplatin combination, at 5 µM) it was -41.6% and -18%; in [12] (measured here: BGB IC40 combination 0.05 uM, at 0.05 µM), 24.6% and 0.2%; in assay [12] (single agent, at 5 µM), -4.29% and -11.5%. For the same compound, the inhibition was -28.5% (inactive) and -5.9% (inactive) in [13] (at 0.5 µM); -30.1% and -29% in [13] (cisplatin combo, at 5 µM); -11.1% and 4.25% in assay [13] (measured here: BGB IC40 combination, at 0.05 µM); -71.1% and 1.49% in [13] (measured here: combination with cisplatin, at 0.5 µM); -19.5% and -1.31% in assay [13] (single agent, at 5 µM); 3.62% (inactive) and -10.7% (inactive) in assay [14] (at 0.5 µM). For the same compound, the inhibition is -15.5% and 1.35% in assay [14] (setting [17]); 11.8% and -18.6% in assay [14] (setting [18]); 15.8% and 33% in assay [14] (single agent, at 0.05 µM); 1.41% and -6.63% in [14] (single agent, at 5 µM).

With `Cc1cccc2c1CC[C@H](CN1CCC(c3c(Cl)cccc3Cl)CC1)C[C@@H]2O`, the compound was classed as inactive in assay [1] and in [3].

Take `C[C@@H](NCc1cc2ccccc2[nH]1)c1cccc2ccccc12`: the compound was called inactive in assay [1], in [2] and in [3]. Further, the concentration at half-maximal activity (AC50) in assay [15] is 26.3 µM (active); in assay [16] it was 14.8 µM (active).

`CC(=O)C1=C(O)C=C2Oc3c(C(C)=O)c(O)c(C)c(O)c3C2(C)C1=O` (configuration not stated): the compound was called inactive in assay [1] and in [3].
